NPC1 prom act: activators of NPC1 promoter | Potency, µM (doses to about 9.22 µM), for the others: at the highest dose activation, usual class: activators | hit rate 2.4% among 320,000 | Huh7 NPC1 promoter luciferase reporter, 24 h | AID 485313; also: % of control where 0% means no effect; nearly all actives have a fitted effect of over 60% in size
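Huh7 cells stably carrying NPC1 promoter–luciferase, plated in Opti-MEM with 10% FBS for 2 h, were exposed to compound in DMSO for 24 h at 37 °C; luciferase reagent was added for 10 min and luminescence read.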
SMN2 splice up: enhancers of SMN2 splice variant expression. AID 1458. HEK293 SMN2-luciferase splicing reporter, luminescence, 30-36 h. Potency, µM (highest dose often 46.1 µM), without a hit: at the top dose activity change, positive = activation, usual class: activators. hit rate 2.8% among 210,000; also: % of control where 0% means no effect; nearly all actives have a fitted effect of over 55% in size
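HEK293 cells carry an SMN2 minigene-luciferase reporter in which exon 7 inclusion puts luciferase in frame. Cells were seeded at 2000 cells/well, attached for 10-12 hours, then exposed to compounds for 30-36 hours at 37C before ONE-Glo luminescence.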
ELG1 genotoxic: inducers of genotoxicity in HEK293T ELG1-luciferase cells | Potency, µM (highest dose often 46 µM), without a hit: top-dose activity change, positive = activation, most hits filed as activators | hit rate 1.3% among 330,000 | HEK293T ELG1-luciferase reporter, luminescence, 16 h; also: % of control where 0% means no effect; nearly all actives have a fitted effect of over 60% in size
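Screening used a luciferase reporter fused to human ELG1 in HEK293T cells. Luminescence was read on a CCD plate imager after 16 hr exposure and 30 min ONE-Glo incubation.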
FLuc modulator: inhibits or activates purified firefly luciferase, miR-21 counter-screen | P08659 | purified FLuc, Km substrates, luminescence inhibition | Potency, µM (top dose mostly 57.5 µM), without a hit: at the highest dose activity change, negative = inhibition, most hits filed as inhibitors | hit rate 6.9% among 360,000 | AID 588342;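 also: plate controls were vehicle for no effect and reference inhibitor for full effect; nearly all actives have a fitted effect of over 55% in size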
Target sequence (P08659 whole entry, looked up): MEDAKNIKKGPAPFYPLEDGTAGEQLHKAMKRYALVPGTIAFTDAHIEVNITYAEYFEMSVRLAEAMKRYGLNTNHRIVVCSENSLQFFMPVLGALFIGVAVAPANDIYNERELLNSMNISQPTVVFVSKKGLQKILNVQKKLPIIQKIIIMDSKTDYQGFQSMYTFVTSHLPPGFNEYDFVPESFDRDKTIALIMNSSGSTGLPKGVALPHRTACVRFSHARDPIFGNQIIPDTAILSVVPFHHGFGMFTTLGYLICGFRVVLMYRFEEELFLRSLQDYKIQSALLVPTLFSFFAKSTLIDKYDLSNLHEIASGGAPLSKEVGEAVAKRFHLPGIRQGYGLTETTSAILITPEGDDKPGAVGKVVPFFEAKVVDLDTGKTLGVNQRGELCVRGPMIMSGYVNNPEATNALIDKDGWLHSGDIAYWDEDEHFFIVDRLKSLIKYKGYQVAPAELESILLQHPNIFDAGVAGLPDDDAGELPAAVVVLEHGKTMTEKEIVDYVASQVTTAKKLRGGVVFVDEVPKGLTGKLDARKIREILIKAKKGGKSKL
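Purified P. pyralis luciferase (10nM final) with 10uM D-luciferin and 10uM ATP (Km levels) in 50mM Tris acetate pH 7.5, 10mM Mg acetate, 0.01% Tween-20, 0.05% BSA; qHTS 6-point titration, ~60 µM downward; luminescence read.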
Rab9 promoter act: Rab9 promoter activation; Huh7 Rab9 promoter-luciferase reporter, luminescence, 24 h; Potency, µM (titrated, usually from 9.22 µM), for inactives: at the top dose activation, negative = inhibition, hits mostly activators; hit rate 2.8% among 320,000; AID 485297; also: % of control where 0% means no effect; nearly all actives have a fitted effect of over 60% in size
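Luciferase signal after 10 min detection reagent at ambient indicates Rab9 promoter upregulation; stably transfected Huh7 cells were treated 24 h with compound in DMSO at 37 °C, 5% CO2.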
Active calls of the source: *; ? = inconclusive; . = no result shown. In the library only some 7.4% were active in any assay of this set; here they are far more common. Calls follow the shape of the dose curve; as a rule, active = well fitted curve in the direction sought with a large enough effect; inconclusive = small, poorly fitted or top-dose-only effect, or another doubt; inactive = no such curve, though single readings can be large; an effect the other way counts as inactive or inconclusive. Potency is read from the fitted curve at half-maximal effect.

SMILES	NPC1 prom act	SMN2 splice up	ELG1 genotoxic	FLuc modulator	Rab9 promoter act
O=C(NCc1cccnc1)c1ccc(COc2ccc3c(c2)CCC3)o1	4%	-52%	-8%	?	-1%
COc1ccc(N(CC(=O)N/N=C/c2ccc3c(c2)OCO3)S(=O)(=O)c2ccccc2)cc1	-2%	2%	0%	-6%	0%
COc1ccc(NC(=O)Nc2cccc3c2O[C@H](CN(C)C(=O)Nc2ccc(OC)cc2)[C@@H](C)CN([C@H](C)CO)C3=O)cc1	.	.	-3%	.	.
CC1=NN(c2ccc(Br)cc2)C(=O)/C1=C/c1ccc(-c2ccccc2C(=O)O)o1	-1%	.	-3%	27µM*	-1%
CCc1cc2cc(C(=O)Nc3ccc(F)cc3)sc2s1	?	36%	13%	?	2.5µM*
O=C(Nc1ccccc1N1CCOCC1)c1ccc(N2CCOCC2)c([N+](=O)[O-])c1	-3%	21%	-13%	?	-1%
CCN(CC)CCNC(=O)c1ccc(NC(=O)Nc2cccc3ccccc23)cc1	-1%	.	6%	-3%	-4%
O=C(OCc1nnc(-c2ccc(Cl)cc2)o1)C12CC3CC(CC(O)(C3)C1)C2	2.8µM*	12%	?	5.4µM*	2.2µM*
CCC(C)c1ccccc1NC(=O)c1cccc(-n2cnnn2)c1 (stereo unspecified)	.	.	-1%	.	.
c1ccc(COc2ccc(Nc3ncnc4nc[nH]c34)cc2)cc1	?	0%	?	11µM*	?
Cc1cc(C(=O)CSc2n[nH]c(-c3ccccc3F)n2)c(C)n1Cc1cccs1	0%	-8%	-5%	17µM*	-5%
COc1cc(/C=C2\SC(=S)N(c3cccnc3)C2=O)ccc1O	-3%	.	1%	-7%	-2%
Cc1ccc(-c2csc(NC(=O)COC(=O)c3cccc(S(=O)(=O)N4CCOCC4)c3)n2)cc1	3.2µM*	.	?	11µM*	2.5µM*
COc1ccc(C(C(=O)NC2CCCC2)N(C(=O)c2ccoc2C)c2ccc(C)c(C)c2)cc1 (stereo unspecified)	-4%	-12%	-6%	3%	-4%
COc1ccc(C2c3c(n(C)c4ccccc34)C(=O)N2CC(=O)Nc2ccccc2Cl)cc1 (stereo unspecified)	.	.	.	-10%	.
NC(=O)c1cn(-c2ccccc2)nc1-c1cccnc1	3%	10%	-5%	-3%	-3%
CN(C)c1ccc(C(=O)OCC(=O)N2CCCCCC2)cc1	?	22%	11%	?	3.5µM*
CCc1nc2c(oc3ccccc32)c(=O)[nH]1	24%	6%	5%	?	23%
COc1ccccc1CC(=O)N(Cc1ccccc1)c1cccc(C)c1	2%	.	-7%	-2%	8%
CC(=O)Nc1ccc(/C=C/c2nc3ccccc3o2)cc1	2.2µM*	.	?	4.8µM*	0.45µM*
O=C(CSc1nc2c(oc3ccccc32)c(=O)[nH]1)Nc1cccc(Cl)c1	.	20µM*	.	1.2µM*	.
Cc1cccc(-c2cccc(NC(=O)C3CCCN(Cc4cccnc4)C3)c2)c1 (stereo unspecified)	-3%	.	-11%	-5%	1%
CCC(CC)C(=O)Nc1cccc(-c2cn3cccnc3n2)c1	.	.	.	-8%	.
COc1cccc(NC(=O)c2cc3cccc(OC)c3o/c2=N\O)c1	2.8µM*	.	?	0.54µM*	0.71µM*
COc1cccc(Nc2ncnc3ccccc23)c1	?	14µM*	4.6µM*	11µM*	?
SMILES	NPC1 prom act	SMN2 splice up	ELG1 genotoxic	FLuc modulator	Rab9 promoter act
CC(=O)Nc1cccc(-c2nc(-c3ccccc3)no2)c1	.	.	.	2.4µM*	.
CN(C)c1ccc(C(=O)OCC(=O)c2cccs2)cc1	3.5µM*	6.3µM*	8.2µM*	3.4µM*	1.8µM*
S=C(NCCc1ccccc1)N1CCN(C(=S)NCCc2ccccc2)CC1	-2%	.	-4%	-6%	-1%
CC(C)(C)c1ccc(-c2nc(N)nc(N)n2)cc1	?	.	?	2.1µM*	?
CN1C(=O)/C(=N/OC(=O)c2ccccc2)c2ccccc21	-5%	-8%	0%	7.6µM*	-3%
COc1cc2c(cc1NC(=O)CSCC(=O)O)oc1ccccc12	12%	9%	-1%	21µM*	-1%
COc1cccc(-n2cc(C(=O)Nc3cc(C)c(Cl)cc3OC)c3ccccc3c2=O)c1	.	.	.	-5%	.
CCOc1ccc(S(=O)(=O)N2CCN(C(=O)C3CSC4(C)CCC(=O)N34)CC2)cc1 (stereo unspecified)	2%	.	-1%	5%	-3%

Assay outcomes deposited in PubChem BioAssay by National Center for Advancing Translational Sciences (NCATS).
